The values below come from PubChem BioAssay (Tox21).

A short description of test [1]: qHTS assay to identify small molecule antagonists of the thyroid receptor (TR) signaling pathway (AID 743065). Further: nearly all actives have a fitted effect of over 55% in size. Further: potency means the concentration at half of the fitted maximal effect. In a few lines: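 GH3.TRE-Luc rat pituitary cells carrying two TR response elements driving luciferase were plated for 4 h, given compound plus 1 nM T3 (final), and incubated 23.5 h at 37 C. ONE-Glo luminescence measured reporter inhibition; CellTiter-Fluor fluorescence tracked cytotoxicity.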
On the technique in general: qHTS replaces the single test concentration by a dilution series.

Test [2] relates to thyroid hormone receptor (rat, GH3 cells). Description: qHTS assay to identify small molecule agonists of the thyroid receptor (TR) signaling pathway (AID 743066; calls by dose curve).
In test [3] the target is Estrogen receptor (Homo sapiens) (UniProt P03372). Description: qHTS assay to identify small molecule antagonists of the estrogen receptor alpha (ER-alpha) signaling pathway (AID 743069; active means well fitted curve in the direction sought with a large enough effect in the signal ratio in the repeat runs, not every such curve was filed as active; inconclusive means weak or mixed curves, or effect the other way; inactive means no such curve, though single readings can be large or run the other way; the % refers to the signal ratio; further: potency means the concentration at half of the fitted maximal effect). The method, boiled down:
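Estradiol-stimulated ER-alpha-UAS-bla HEK293 cells, 18 hr compound exposure at 37C. LiveBLAzer B/G substrate, 2 hr RT, fluorescence read.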

The target is the same in test [4]. As to the kind of experiment: qHTS assay to identify small molecule agonists of the estrogen receptor alpha (ER-alpha) signaling pathway (AID 743075; calls by dose curve;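 further: HEK293 GripTite cells with ER-alpha and UAS-driven beta-lactamase reporter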; further: potency means the concentration at half of the fitted maximal effect).
Test [5] has the same target. As to the kind of experiment: qHTS assay to identify small molecule agonists of the estrogen receptor alpha (ER-alpha) signaling pathway using the BG1 cell line (AID 743079). Further: nearly all actives have a fitted effect of over 20% in size. Further: potency means the concentration at half of the fitted maximal effect. Conditions: BG1Luc4E2 cells, ERE-luciferase agonist, 22 h.
Test [6] can be described thus: qHTS assay to identify small molecule antagonists of the estrogen receptor alpha (ER-alpha) signaling pathway using the BG1 cell line (AID 743080; calls by dose curve;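 further: BG1 cells stimulated with 17beta-estradiol alongside compound; nearly all actives have a fitted effect of over 25% in size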). In a few lines: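 After 5 days in phenol-red-free 10% charcoal-stripped FBS medium, BG1-Luc-4E2 cells were seeded, left 24 h at 37 C, co-treated with compounds and 17beta-estradiol for 21.5 h, then assayed for viability and luciferase.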

The nature of test [7]: qHTS assay to identify small molecule antagonists of the estrogen receptor alpha (ER-alpha) signaling pathway using the BG1 cell line - cell viability counter screen (AID 743081).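 Further: compound given together with 17beta-estradiol as the ER stimulus; nearly all actives have a fitted effect of over 45% in size.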 Further: potency means the concentration at half of the fitted maximal effect.
The next test concerns the target Aromatase (Homo sapiens) (UniProt P11511). As to the kind of experiment: qHTS assay to identify aromatase inhibitors (AID 743083). Further: nearly all actives have a fitted effect of over 55% in size. Further: potency means the concentration at half of the fitted maximal effect.
Test [8] in a line: qHTS assay to identify aromatase inhibitors - cell viability counter screen (AID 743084).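 Further: cells stimulated with testosterone during compound exposure; nearly all actives have a fitted effect of over 55% in size.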 Further: potency means the concentration at half of the fitted maximal effect.
Test [9] has as its target Aryl hydrocarbon receptor (Homo sapiens) (UniProt P35869). Description: qHTS assay to identify small molecule that activate the aryl hydrocarbon receptor (AhR) signaling pathway (AID 743085).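 Further: HG2L7.5c1 human HepG2 liver cells with stably integrated DRE-driven firefly reporter; nearly all actives have a fitted effect of over 15% in size.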 In a few lines: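 Measured in HG2L7.5c1 cells: CellTiter-Fluor signal (30 min incubation, 37C) for viability, then luciferase luminescence (30 min, room temperature). Compound contact time was 24 h at 37C, following a 5 h pre-incubation.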

The nature of test [10]: qHTS assay to identify small molecule that activate the aryl hydrocarbon receptor (AhR) signaling pathway - cell viability counter screen (AID 743086).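 Further: HepG2 liver cells carrying the AhR DRE luciferase reporter; nearly all actives have a fitted effect of over 45% in size.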 The method, boiled down:
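HepG2-AhR-luc (HG2L7.5c1) cells, 4000/well, were preincubated 5 h at 37C, exposed to compound in qHTS format for 24 hr at 37C, then given CellTiter-Fluor for 30 min; viability was read as fluorescence in the reporter wells.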

For test [11], the target named is Peroxisome proliferator-activated receptor gamma (Homo sapiens) (UniProt P37231). Description: qHTS assay to identify small molecule agonists of the peroxisome proliferator-activated receptor gamma (PPARg) signaling pathway (AID 743094; active means well fitted activation curve with a large enough effect in the signal ratio in the repeat runs, not every such curve was filed as active; inconclusive means weak or mixed curves, or effect the other way; inactive means no such curve, though single readings can be large or run the other way; the % refers to the signal ratio). The method, boiled down: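 GeneBLAzer PPARg UAS-bla HEK293H cells carrying a stably integrated beta-lactamase reporter were pre-incubated 5 h at 37C, then exposed to compounds in DMSO for 17 h at 37C; LiveBLAzer B/G FRET substrate was added for 1 h at room temperature and fluorescence read.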
Sequence of Peroxisome proliferator-activated receptor gamma (Homo sapiens) (P37231 whole entry, looked up): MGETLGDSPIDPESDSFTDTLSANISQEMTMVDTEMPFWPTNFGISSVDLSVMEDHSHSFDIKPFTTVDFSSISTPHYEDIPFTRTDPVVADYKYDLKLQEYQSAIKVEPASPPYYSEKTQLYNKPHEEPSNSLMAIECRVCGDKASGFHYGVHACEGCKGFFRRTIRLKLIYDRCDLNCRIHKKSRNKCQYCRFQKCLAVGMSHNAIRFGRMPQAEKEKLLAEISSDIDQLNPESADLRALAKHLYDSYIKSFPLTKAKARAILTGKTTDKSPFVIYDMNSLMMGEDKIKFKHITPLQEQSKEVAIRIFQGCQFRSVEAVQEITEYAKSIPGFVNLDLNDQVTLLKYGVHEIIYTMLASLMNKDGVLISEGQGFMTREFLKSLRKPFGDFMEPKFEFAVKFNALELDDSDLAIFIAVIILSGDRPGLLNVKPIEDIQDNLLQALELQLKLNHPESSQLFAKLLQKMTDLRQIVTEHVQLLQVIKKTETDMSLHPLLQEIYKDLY

Test [12] in a line: qHTS assay to identify small molecule antagonists of the peroxisome proliferator-activated receptor gamma (PPARg) signaling pathway - cell viability counter screen (AID 743194). Further: nearly all actives have a fitted effect of over 55% in size. Conditions: Potency: co-treated with 50 nM rosiglitazone. The method, boiled down:
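PPARg-UAS-bla HEK293H cells were plated, rested 5 h at 37 C, then treated with compounds plus rosiglitazone (50 nM final) for 17 h at 37 C; viability was then read by CellTiter-Glo luminescence after 30 min at room temperature.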

A short description of test [13]: qHTS assay for small molecule agonists of the antioxidant response element (ARE) signaling pathway - cell viability counter screen (AID 743203; calls by dose curve; further: nearly all actives have a fitted effect of over 55% in size; further: potency means the concentration at half of the fitted maximal effect). In a few lines: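 CellSensor ARE-bla HepG2 cells, 2,000 per well, rested 5 hrs at 37C/5% CO2, then exposed to compound in DMSO for 16 hrs; viability read as CellTiter-Glo luminescence after 30 min at room temperature, in the reporter wells.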

Test [14] in a line: qHTS assay for small molecule activators of the heat shock response signaling pathway (AID 743210; active means well fitted activation curve with a large enough effect in the signal ratio in the repeat runs, with a control signal flat, not every such curve was filed as active; inconclusive means weak or mixed curves; the % refers to the signal ratio;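 further: HeLa cells with beta-lactamase reporter driven by heat shock elements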). The method, boiled down:
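Reporter gene assay: HeLa cells stably bearing an HSE-bla construct, compound treatment 5 h at 37 C, LiveBLAzer substrate 2.5 h at RT, fluorescence intensity.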

Test [15] is described as follows: qHTS assay to identify small molecule agonists of the peroxisome proliferator-activated receptor delta (PPARd) signaling pathway - cell viability counter screen (AID 743211). Further: nearly all actives have a fitted effect of over 55% in size. In a few lines:
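Following 5 h plating at 37 C and 5% CO2, PPARd UAS-bla HEK293H cells took up test compounds for 17 h. Viability was quantified by luminescence 30 min after CellTiter-Glo addition at room temperature.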

Test [16] can be described thus: qHTS assay to identify small molecule antagonists of the estrogen receptor alpha (ER-alpha) signaling pathway - cell viability counter screen (AID 743074; calls by dose curve;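 further: HEK293 cells carrying ER-alpha-UAS-bla reporter stimulated with 17beta-estradiol; nearly all actives have a fitted effect of over 45% in size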).
Test [17] can be described thus: qHTS assay for small molecule agonists of the antioxidant response element (ARE) signaling pathway (AID 743202; active means well fitted activation curve with a large enough effect in the signal ratio in the repeat runs, not every such curve was filed as active; inconclusive means weak or mixed curves, or effect the other way; inactive means no such curve, though single readings can be large or run the other way; the % refers to the signal ratio; further: potency means the concentration at half of the fitted maximal effect). In a few lines: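 Compounds delivered in DMSO to ARE-bla HepG2 cells (2,000 cells/well, pre-incubated 5 h) and left 16 h at 37 C. LiveBLAzer B/G FRET substrate then added for 2 h at RT before fluorescence reading.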
The nature of test [18]: qHTS assay for small molecule activators of the heat shock response signaling pathway - cell viability counter screen (AID 743209). Further: nearly all actives have a fitted effect of over 50% in size. In a few lines:
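CellSensor HSE-bla HeLa cells, plated overnight at 37 C/5% CO2, were exposed to compounds in DMSO for 5 h at 37 C. Viability was then read in the same wells by CellTiter-Glo luminescence after 30 min at room temperature.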

In test [19] the target is Peroxisome proliferator-activated receptor gamma (Homo sapiens) (UniProt P37231). As to the kind of experiment: qHTS assay to identify small molecule antagonists of the peroxisome proliferator-activated receptor gamma (PPARg) signaling pathway (AID 743191; calls by dose curve; further: nearly all actives have a fitted effect of over 30% in size). In a few lines:
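GeneBLAzer PPARg UAS-bla HEK293H cells carrying a UAS-driven beta-lactamase reporter were plated at 3000 cells/well, preincubated 5 h at 37C, then given compound for 17 h at 37C; LiveBLAzer B/G FRET substrate was read after 1 h at room temperature.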

Unmarked numbers belong to inactive results. The source made the active and inactive calls. Unless noted, the call rests on the fitted dose curve; in most records, active means well fitted curve in the direction sought with a large enough effect in the repeat runs; inconclusive means weak or mixed curves; inactive means no such curve, though single readings can be large; an effect the other way counts as inactive or inconclusive.
On the % scale 0 is the no-effect control and ±100 the full control effect.

Sequence of Estrogen receptor (Homo sapiens) (P03372 whole entry, looked up): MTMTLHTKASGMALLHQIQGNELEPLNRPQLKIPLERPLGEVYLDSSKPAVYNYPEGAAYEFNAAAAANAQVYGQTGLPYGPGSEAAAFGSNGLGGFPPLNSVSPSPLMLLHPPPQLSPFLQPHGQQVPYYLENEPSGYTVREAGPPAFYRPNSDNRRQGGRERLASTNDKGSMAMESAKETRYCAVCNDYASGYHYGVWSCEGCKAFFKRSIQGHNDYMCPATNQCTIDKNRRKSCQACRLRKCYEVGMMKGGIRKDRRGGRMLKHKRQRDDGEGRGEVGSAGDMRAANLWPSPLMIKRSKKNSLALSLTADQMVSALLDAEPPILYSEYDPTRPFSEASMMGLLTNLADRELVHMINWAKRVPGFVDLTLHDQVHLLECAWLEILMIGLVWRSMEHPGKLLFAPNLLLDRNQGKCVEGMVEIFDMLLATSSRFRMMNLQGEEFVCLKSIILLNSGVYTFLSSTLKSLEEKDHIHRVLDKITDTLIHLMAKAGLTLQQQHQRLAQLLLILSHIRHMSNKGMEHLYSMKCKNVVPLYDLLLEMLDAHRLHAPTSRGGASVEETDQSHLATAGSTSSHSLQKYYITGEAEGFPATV
Sequence of Aromatase (Homo sapiens) (P11511 whole entry, looked up): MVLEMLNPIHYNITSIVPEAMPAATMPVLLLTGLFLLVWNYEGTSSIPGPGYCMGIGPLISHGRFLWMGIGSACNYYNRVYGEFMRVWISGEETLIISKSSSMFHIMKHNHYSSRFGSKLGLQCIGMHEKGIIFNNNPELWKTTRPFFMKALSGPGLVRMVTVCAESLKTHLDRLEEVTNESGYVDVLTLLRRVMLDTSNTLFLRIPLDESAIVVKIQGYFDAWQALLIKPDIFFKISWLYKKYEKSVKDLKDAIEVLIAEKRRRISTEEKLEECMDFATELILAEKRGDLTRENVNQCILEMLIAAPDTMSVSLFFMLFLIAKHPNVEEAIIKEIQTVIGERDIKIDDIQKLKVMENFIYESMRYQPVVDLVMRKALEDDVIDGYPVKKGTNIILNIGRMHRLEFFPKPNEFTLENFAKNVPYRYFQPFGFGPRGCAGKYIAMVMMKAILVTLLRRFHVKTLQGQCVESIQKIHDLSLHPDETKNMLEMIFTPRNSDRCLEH
Sequence of Aryl hydrocarbon receptor (Homo sapiens) (P35869 whole entry, looked up): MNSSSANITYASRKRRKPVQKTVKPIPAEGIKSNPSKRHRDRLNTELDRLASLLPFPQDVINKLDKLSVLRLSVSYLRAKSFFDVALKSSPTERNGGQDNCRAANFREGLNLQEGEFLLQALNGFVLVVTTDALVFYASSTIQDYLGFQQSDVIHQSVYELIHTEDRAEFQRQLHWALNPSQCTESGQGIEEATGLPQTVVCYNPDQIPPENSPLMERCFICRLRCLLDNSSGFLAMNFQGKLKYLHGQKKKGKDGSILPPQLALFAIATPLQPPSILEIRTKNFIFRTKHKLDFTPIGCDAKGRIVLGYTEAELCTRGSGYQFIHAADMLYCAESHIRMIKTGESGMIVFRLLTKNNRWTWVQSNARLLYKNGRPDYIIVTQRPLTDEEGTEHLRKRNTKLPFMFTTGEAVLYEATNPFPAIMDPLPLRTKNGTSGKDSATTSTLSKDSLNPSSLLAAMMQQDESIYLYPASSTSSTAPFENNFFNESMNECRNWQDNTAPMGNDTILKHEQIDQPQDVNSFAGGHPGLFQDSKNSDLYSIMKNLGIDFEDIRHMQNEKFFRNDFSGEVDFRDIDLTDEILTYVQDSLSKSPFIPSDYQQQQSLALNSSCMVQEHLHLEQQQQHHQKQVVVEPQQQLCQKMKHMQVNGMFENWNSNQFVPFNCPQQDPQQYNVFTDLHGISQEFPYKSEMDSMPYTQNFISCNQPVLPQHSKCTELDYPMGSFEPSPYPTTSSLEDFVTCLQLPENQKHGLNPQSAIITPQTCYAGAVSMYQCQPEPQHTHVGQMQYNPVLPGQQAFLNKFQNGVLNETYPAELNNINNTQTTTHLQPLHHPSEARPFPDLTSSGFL

As for `CC1(C)C(=O)NC(=O)NC1=O`, the Potency result in [1], in [2], in test [3], in test [4], in [6] and in [7] was “inactive” each time. Besides, the Potency result (with Aromatase (Homo sapiens); in [8]; in [9]; in test [12]; in test [13]; in test [15]) was “inactive” throughout. In test [5] (at 70.3 µM (top of the series)), the activation was -7.44%. Also, the molecule was called inactive in [10], in test [11] and in test [14].
For `CC1CCCCC1NC(=O)Nc1ccccc1` (stereo not drawn), the Potency entry (in test [1]; in test [2]; in [3]; in test [4]; in test [7]; with Aromatase (Homo sapiens)) was “inactive” each time. The Potency result in test [8], in test [9], in test [17], in test [18] and in [15] was “inactive” each time. For the same molecule, the molecule was called inactive in test [16], in test [10], in test [11] and in test [14].
Turning to `O=C(Cc1ccccc1)OCc1ccccc1`, the Potency result (in test [1]; in [2]; in test [4]; in test [6]; in test [7]; with Aromatase (Homo sapiens)) was “inactive” in each case. Besides, the Potency entry in [8], in [19], in [12], in test [17], in [13] and in test [18] was “inactive” each time. Besides, the Potency entry in [15] was “inactive”. The outcome in test [16], in test [10] and in test [11] was inactive. In addition, the activation in [5] (at 95 µM (top of the series)) was 2.04%.
Consider `O=C(O)C(Br)CBr` (stereo not drawn), for which the Potency result (in test [1]; in [2]; in [4]; in test [6]; in test [7]; with Aromatase (Homo sapiens)) was “inactive” throughout. The Potency entry in test [8], in [9], in test [13], in [18] and in test [15] was “inactive” each time. Moreover, the molecule was called inactive in test [16], in test [10] and in test [14]. For the same molecule, the activation in [5] (at 95 µM (top of the series)) was -6.3%. In addition, the Potency in [17] was 27.8 µM (active).
`COc1cccc2c1cc([N+](=O)[O-])c1c(C(=O)O)cc3c(c12)OCO3`: the Potency was 2.73 µM (active) in test [1]; 21.9 µM [inconclusive] (active) in test [3]; 61.1 µM (active) in [7]; 10.9 µM (active) in the test with Aromatase (Homo sapiens); 24.3 µM (active) in test [8]; 17.2 µM (active) in test [13]. Also, the Potency result in test [2], in [4] and in test [15] was “inactive” each time. Also, the outcome in test [14] was inactive.
Consider `C#C[C@]1(O)C=C[C@H]2[C@@H]3CCC4=CC(=O)CC[C@@H]4[C@H]3CC[C@@]21CC`, for which the Potency in test [1] is 11.9 µM (active); in test [4], 0.535 µM [inconclusive] (active); in [5], 0.168 µM (active). Moreover, the Potency entry (in [2]; in [6]; in test [7]; with Aromatase (Homo sapiens); in test [8]; in [9]) was “inactive” in each case. In addition, the Potency entry in test [12], in test [13], in [18] and in [15] was “inactive” throughout. Also, the call in test [16], in [10] and in test [14] was inactive.
`CCOC(=O)CP(=O)(OCC)OCC`: the Potency entry in test [1], in test [2], in [3], in [4], in test [6] and in test [7] was “inactive” throughout. Besides, the Potency result (with Aromatase (Homo sapiens); in test [8]; in [9]; in test [12]; in [17]; in [13]) was “inactive” each time. Moreover, the Potency result in test [18] and in test [15] was “inactive” throughout. Moreover, the call in test [16], in [10], in [11] and in test [14] was inactive.
Consider `O=[N+]([O-])c1ccc2c3c(cccc13)CC2`, for which the Potency result (in test [1]; in test [2]; in [4]; in test [6]; in test [7]; in the test with Aromatase (Homo sapiens)) was “inactive” in each case. Moreover, the Potency entry in test [8], in [19], in test [12], in [13], in test [18] and in test [15] was “inactive” each time. The call in test [16], in test [10] and in [11] was inactive. Further, the activation in test [5] (at 70.3 µM (top of the series)) was -4.67%.
Turning to `Cc1cnc[nH]1`, the Potency result (in test [1]; in test [2]; in test [7]; with Aromatase (Homo sapiens); in [8]; in test [9]) was “inactive” throughout. Further, the Potency result in [19], in test [17], in test [13] and in [15] was “inactive” in each case. The result in [16], in test [10] and in [11] was inactive.
For the molecule `COc1cc(OC)nc(Sc2cccc(Cl)c2C(=O)O)n1`, the Potency entry (in [1]; in test [2]; in [7]; with Aromatase (Homo sapiens); in [8]; in test [19]) was “inactive” in each case. Moreover, the Potency entry in test [12], in test [17], in test [13] and in test [15] was “inactive” throughout. Moreover, the call in test [16], in test [10], in test [11] and in test [14] was inactive.
For `COC(=O)C(C)Oc1ccc(Oc2ccc(Cl)cc2Cl)cc1` (stereo not drawn), the Potency result (in [1]; in [2]; in test [7]; with Aromatase (Homo sapiens); in [8]; in test [9]) was “inactive” in each case. Besides, the Potency result in [19], in test [12], in [17], in [13], in test [18] and in [15] was “inactive” in each case. Also, the call in test [16], in test [10] and in test [14] was inactive.
On to `CCOP(=O)(OCC)OP(=O)(OCC)OCC`, for which the Potency entry (in test [1]; in test [2]; in test [7]; with Aromatase (Homo sapiens); in test [8]; in [9]) was “inactive” in each case. The Potency result in test [19], in [12], in test [17], in test [18] and in test [15] was “inactive” throughout. Besides, the outcome in test [16], in test [10], in [11] and in test [14] was inactive.
As to `Nc1n[nH]c(N)n1`, the Potency result (in test [1]; in test [2]; in test [7]; with Aromatase (Homo sapiens); in [8]; in test [9]) was “inactive” in each case. In addition, the Potency entry in test [19], in test [12], in [17], in test [13], in test [18] and in [15] was “inactive” in each case. For the same molecule, the outcome in [16], in test [10] and in [11] was inactive.
As to `O=[N+]([O-])c1cccc(O)c1`, the Potency result (in [1]; in [2]; in [7]; with Aromatase (Homo sapiens); in test [8]; in test [9]) was “inactive” each time. Further, the Potency entry in [19], in [12], in test [13] and in test [15] was “inactive” each time. In addition, the call in test [16], in test [10] and in test [11] was inactive.
Regarding `CC(COc1ccc(Oc2ccccc2)cc1)Oc1ccccn1` (stereo not drawn), the Potency entry (in [1]; in [2]; in test [7]; with Aromatase (Homo sapiens); in test [8]; in test [9]) was “inactive” each time. For the same molecule, the Potency entry in test [19], in [12], in test [13] and in test [15] was “inactive” each time. In addition, the call in [16], in test [10] and in [11] was inactive. Moreover, in [17], the Potency is 48.5 µM (active).
